In all, about 2,200 compounds went through this assay and about 45 (2%) were called active. The list is a sample of the results. Potency and affinity values are given separately. Unmarked numbers belong to inactive results. How the calls were made is not given here.
target: Runt-related transcription factor 1 (Homo sapiens) + Core-binding factor subunit beta (Homo sapiens) (UniProt Q01196+Q13951); assay: inhibitors of RUNX1 Runt–CBFb-SMMHC binding, biochemical, TR-FRET (AID 1438); details: TR-FRET Runt domain–CBFb-SMMHC binding, at 20 µM, hits give high values
Sequence (Q01196 whole entry, looked up, the tested form may be a part): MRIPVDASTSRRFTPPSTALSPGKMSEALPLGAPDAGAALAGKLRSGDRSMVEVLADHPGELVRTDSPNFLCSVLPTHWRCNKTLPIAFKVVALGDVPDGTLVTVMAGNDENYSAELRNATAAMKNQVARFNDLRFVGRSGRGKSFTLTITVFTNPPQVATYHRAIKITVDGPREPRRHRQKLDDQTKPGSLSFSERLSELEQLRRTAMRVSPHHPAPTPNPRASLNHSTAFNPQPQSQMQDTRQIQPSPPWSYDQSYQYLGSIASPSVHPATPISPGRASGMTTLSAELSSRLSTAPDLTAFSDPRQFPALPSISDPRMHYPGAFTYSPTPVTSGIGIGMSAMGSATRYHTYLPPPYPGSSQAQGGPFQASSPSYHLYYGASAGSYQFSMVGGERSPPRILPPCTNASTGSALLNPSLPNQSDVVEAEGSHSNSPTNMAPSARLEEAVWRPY
Sequence (Q13951 whole entry, looked up, the tested form may be a part): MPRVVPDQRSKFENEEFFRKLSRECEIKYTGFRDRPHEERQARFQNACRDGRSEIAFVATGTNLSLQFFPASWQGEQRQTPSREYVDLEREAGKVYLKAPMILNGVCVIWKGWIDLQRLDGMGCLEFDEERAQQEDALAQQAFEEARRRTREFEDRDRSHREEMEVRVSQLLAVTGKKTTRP

Question: COC(=O)Cc1c(C)c2cc(Cl)c(OC(=O)c3ccco3)cc2oc1=O was tested. Which inhibition did it give?
Answer: 19.4%

Question: Cc1cccc2cc(C#N)c(NCCNS(=O)(=O)c3ccccc3)nc12 was tested. Which inhibition did it give?
Answer: -12.6%

Question: How did the inhibition turn out when COC(=O)C1=CN(CC2CCCO2)C=C(C(=O)OC)C1c1ccccc1C(F)(F)F (stereo unspecified) was run?
Answer: 45.6%

Question: With CNC(=O)c1cc2c(ccc3ccccc32)oc1=N as the compound, how does the inhibition read?
Answer: 2.9%

Question: For Cc1ccc(C2C3=C(CC(C)(C)CC3=O)Nc3[nH]c(=S)[nH]c(=O)c32)cc1 (stereo unspecified), which inhibition is on record?
Answer: 39.6%

Question: CCc1nnc(NS(=O)(=O)c2ccc(N/C=C/C(=O)c3ccc(OC)cc3)cc2)s1 was tested. Which inhibition did it give?
Answer: -1.7%

Question: For Fc1ccc(CSc2nc3ncccc3[nH]2)cc1, which inhibition is on record?
Answer: -9.6%

Question: With Cc1nc2c(c(=O)n1Cc1ccco1)c1nc3ccccc3nc1n2Cc1ccccc1 as the compound, how does the inhibition read?
Answer: 80.9% (active)

Question: For CCOC(=O)Cc1csc(/N=C/c2c(O)n(-c3ccc(C)c(C)c3)c(=O)c3ccccc23)n1, which inhibition is on record?
Answer: 5%

Question: With CCN(CC)c1ccc(/C=N\NC(=O)c2cccc3cc[nH]c23)cc1 as the compound, how does the inhibition read?
Answer: 5.9%

Question: How did the inhibition turn out when CCC(C)(C)n1nnnc1C(c1cc2cc3c(cc2[nH]c1=O)OCO3)N1CCN(C)CC1 (stereo unspecified) was run?
Answer: 39.5%

Question: With N#Cc1c(NC(=O)CSc2ncc(-c3ccccc3)n2CC2CCCO2)sc2c1CCCC2 (stereo unspecified) as the compound, how does the inhibition read?
Answer: -3.3%

Question: With COc1ccc(-n2c(N)c(C(=O)NCc3ccco3)c3nc4ccccc4nc32)cc1 as the compound, how does the inhibition read?
Answer: 42.9%

Question: O=S(=O)(Nc1ccc(-c2nc3cccnc3s2)cc1)c1cccs1 was tested. Which inhibition did it give?
Answer: 29.2%

Question: CCCn1c(C)nc2c(c1=O)c1nc3ccccc3nc1n2CCC1=CCCCC1 was tested. Which inhibition did it give?
Answer: 36.3%

Question: How did the inhibition turn out when Cc1ccc(-n2c(=O)c(C#N)cc3c(=O)n4cccc(C)c4nc32)cc1 was run?
Answer: 48.6%

Question: With COCc1cc(=O)n2c([nH]c3ccccc32)c1C#N as the compound, how does the inhibition read?
Answer: 38.4%

Question: How did the inhibition turn out when CCOC(=O)c1c(NC(=O)C(F)(OC)C(F)(F)F)sc2c1CCN(C)C2 (stereo unspecified) was run?
Answer: -4.1%

Question: For NNc1nc2sc3c(c2c(=O)n1C1CCCCC1)CCN(Cc1ccccc1)C3, which inhibition is on record?
Answer: -9.4%

Question: Which inhibition does the source give for N=c1c(C(=O)NCc2ccc3c(c2)OCO3)cc2c(=O)n3ccccc3nc2n1Cc1cccnc1 here?
Answer: 48.7%

Question: COC(=O)C1C(O)CCC2CN3CCc4c([nH]c5ccccc45)C3CC21 (stereo unspecified) was tested. Which inhibition did it give?
Answer: -11.7%

Question: How did the inhibition turn out when COc1cc(/C=C/C(=O)OCC(=O)Nc2ccccc2Sc2ccc(Cl)cc2)ccc1O was run?
Answer: 1.1%

Question: With CCOC(=O)c1c(NC(=O)CSc2ncccn2)sc2c1CCN(Cc1ccccc1)C2 as the compound, how does the inhibition read?
Answer: -5.3%

Question: How did the inhibition turn out when CCCn1c(=N)c(C(=O)NC2CCCC2)cc2c(=O)n3cccc(C)c3nc21 was run?
Answer: 2.5%

Question: Oc1c(C=NCc2ccccc2)sc2ccccc12 was tested. Which inhibition did it give?
Answer: -12.8%

Question: With Cc1ccccc1-n1c(=O)c(C#N)cc2c(=O)n3ccccc3nc21 as the compound, how does the inhibition read?
Answer: 23.6%

Question: Cc1cc(-c2nc3cccnc3s2)ccc1NS(=O)(=O)c1cccs1 was tested. Which inhibition did it give?
Answer: -9.2%

Question: For N#Cc1c2c(c(Nc3ccccc3)n3c1nc1ccccc13)CCC2, which inhibition is on record?
Answer: 33.8%

Question: For COc1cc(/C=N/N2CCN(C3c4ccccc4-c4ccccc43)CC2)cc(OC)c1O, which inhibition is on record?
Answer: 33.8%

Question: Which inhibition does the source give for Cc1cccn2c(=O)c3cc(C(=O)NCc4ccco4)c(=N)n(CCc4ccccc4)c3nc12 here?
Answer: -9.3%

Question: For c1ccc(-c2nc(N3CCCCC3)nc3ccccc23)cc1, which inhibition is on record?
Answer: 25.8%

Question: For COCCCNC(=O)c1cc2c(=O)n3cc(C)ccc3nc2nc1NCC1CCCO1 (stereo unspecified), which inhibition is on record?
Answer: -2.6%

Question: With CC(=O)N(C)/C=C1\Sc2ccccc2C1=O as the compound, how does the inhibition read?
Answer: 6.4%

Question: CCc1ccc(S(=O)(=O)Nc2ccc(-c3nc4cccnc4s3)cc2)s1 was tested. Which inhibition did it give?
Answer: 44%

Question: Which inhibition does the source give for CCN1C=C(C(=O)OC)C(c2cccc(OC)c2OC)C(C(=O)OC)=C1 here?
Answer: -23.2%

Question: Which inhibition does the source give for CC(=O)N=c1c(C#N)cc2c(=O)n3cccc(C)c3nc2n1Cc1ccco1 here?
Answer: -8.8%

Question: How did the inhibition turn out when O=C1C2C3C=CC(CO)(O3)C2C(=O)N1c1ccc(-c2ccccc2)cc1 (stereo unspecified) was run?
Answer: 27.4%

Question: CC(=O)N=c1c(C#N)cc2c(=O)n3cccc(C)c3nc2n1CCCOC(C)C was tested. Which inhibition did it give?
Answer: -10.3%

Question: For O=C(Cc1nc2ccccc2s1)c1ccc(O)cc1O, which inhibition is on record?
Answer: 15.1%

Question: How did the inhibition turn out when Cn1c(C(=O)NCc2ccccn2)cc2c(=O)n3ccccc3nc21 was run?
Answer: 11.6%

Question: With CCOC(=O)C1=C(Cc2ccc(C)cc2)C(=O)c2ccccc2C1=O as the compound, how does the inhibition read?
Answer: 45.1%

Question: With O=c1oc2ccc3ccccc3c2cc1-c1nnc(-c2cccs2)o1 as the compound, how does the inhibition read?
Answer: 29.8%

Question: How did the inhibition turn out when COc1ccc(Br)cc1C1NC(=O)c2c(sc3c2CCN(C)C3)N1 (stereo unspecified) was run?
Answer: 15%

Question: Cc1ccc(C2C=C(c3ccccc3)Nc3nc(N4C(=O)CCC4=O)nn32)cc1 (stereo unspecified) was tested. Which inhibition did it give?
Answer: -11.2%

Question: CCCOc1c(Br)cc(C2C3=C(CCCC3=O)N(C)C3=C2C(=O)CCC3)cc1OC was tested. Which inhibition did it give?
Answer: 41.4%

Question: For N#Cc1c(NC(=S)NC(=O)c2ccccc2)sc2c1CCN(CCc1ccccc1)C2, which inhibition is on record?
Answer: 52% (active)

Question: How did the inhibition turn out when CCOC(=O)c1cc2c(=O)n3ccccc3nc2n(CCCOC)c1=NC(=O)c1ccncc1 was run?
Answer: 2.5%

Question: Which inhibition does the source give for CSc1nc(NCC(C)C)c2c3c(sc2n1)CN(C)CC3 here?
Answer: 37.7%

Question: For CC(C)OC(=O)CC(=O)CSc1nc2c(cc1C#N)CCCCCC2, which inhibition is on record?
Answer: 38.5%

Question: COc1ccc(CCn2c(N)c(C(=O)NCc3ccco3)c3nc4ccccc4nc32)cc1 was tested. Which inhibition did it give?
Answer: 46.3%

Question: With CCCCn1c2nc3ccccc3nc2c2c(=N)oc(C)nc21 as the compound, how does the inhibition read?
Answer: 36.7%

Question: How did the inhibition turn out when CCN1CCc2nc(SCC(=O)Nc3ccc(OC)cc3)c(C#N)cc2C1 was run?
Answer: 20.7%

Question: For COCCCn1c(=O)/c(=C\c2ccc(OC(F)F)c(OC)c2)s/c1=C(/C#N)C(=O)NCCOC, which inhibition is on record?
Answer: -12.1%

Question: Which inhibition does the source give for Cc1cccn2c(=O)c3cc(C(N)=S)c(=N)n(CCCOC(C)C)c3nc12 here?
Answer: 63.5% (active)

Question: With Cc1ccc(S(=O)(=O)c2cc3c(=O)n4cccc(C)c4nc3n(Cc3ccco3)c2=N)cc1C as the compound, how does the inhibition read?
Answer: 47.5%

Question: COc1cc2cc(C(=O)N3CCN(Cc4ccc5c(c4)OCO5)CC3)c(=O)oc2cc1OC was tested. Which inhibition did it give?
Answer: -6.8%
